Laboratory results reported in PubChem BioAssay (NCI).
Compounds without any hit were thinned out: in the full panel of roughly 79,000, 15% have a hit. Active and inactive are the calls of the source. No stated cut-off is given here; in the data, active means growth inhibition above about 70%; inactive means the rest.

Tests used:
[1] = NCI Yeast Anticancer Drug Screen. Data for the rad50 strain (AID 155);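 further: 0% = growth of vehicle-only cultures of the same strain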; conditions: S. cerevisiae rad50 strain growth inhibition; at 50.0 µM; active compounds read high
Method in brief: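 Readout: growth inhibition relative to vehicle-treated cultures. Compound exposure was carried out in a genetically defined yeast strain deficient in DNA damage repair.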

[2] = NCI Yeast Anticancer Drug Screen. Data for the mec2-1 strain (AID 157); conditions: S. cerevisiae mec2-1 strain, at 50.0 µM, active compounds read high
Method in brief: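 Compounds were applied to mec2-1 yeast cells. Their growth was then compared with that of vehicle-treated cultures to give growth inhibition.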

[3] = NCI Yeast Anticancer Drug Screen. Data for the sgs1 mgt1 strain (AID 161);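 further: 0% = growth of cultures given vehicle only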; conditions: S. cerevisiae sgs1 mgt1 strain, at 50.0 µM, active compounds read high
Method in brief: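 Growth of a repair-deficient yeast mutant was monitored after compound treatment and expressed as inhibition relative to vehicle-treated cultures.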

[4] = NCI Yeast Anticancer Drug Screen. Data for the cln2 rad14 strain (AID 165);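 further: 0% = growth equal to vehicle treated cultures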; conditions: S. cerevisiae cln2 rad14 strain, at 50.0 µM, active compounds read high
Method in brief: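 Strain: cln2 rad14 yeast, altered in cell cycle control and DNA damage repair. Read-out: growth inhibition vs vehicle.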

[5] = NCI Yeast Anticancer Drug Screen. Data for the bub3 strain (AID 167); conditions: S. cerevisiae bub3 mutant strain, at 50.0 µM, active compounds read high
Method in brief: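 Readout: yeast growth inhibition, expressed relative to vehicle-only wells. The test organism is a mutant strain from a panel with lesions in DNA repair or checkpoint genes.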

[6] = NCI Yeast Anticancer Drug Screen. Data for the mlh1 rad18 strain (AID 175); conditions: S. cerevisiae mlh1 rad18 strain growth inhibition; at 50.0 µM; active compounds read high
Method in brief: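 A repair-deficient yeast strain is exposed to test compound, and growth is scored relative to vehicle-treated controls.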

Measured: growth inhibition

CC(C)(C)OC(=O)CC(c1ccccc1)c1ccccc1
inactive: [1] -11.5% | [2] -9.4% | [3] -8.7% | [4] -41.5% | [5] 49.1% | [6] -21.9%

COc1ccc(N=C(N)N=C(N)N)cc1
inactive: [1] -3.3% | [2] -2% | [3] -6.9% | [4] 8.2% | [5] -2.65% | [6] 0%

Cc1ccc(NC(=O)Oc2ccc(Cl)cc2Cl)cc1NC(=O)Oc1ccc(Cl)cc1Cl
inactive: [1] -20.1% | [2] -1.15% | [3] -13.3% | [4] -13.1% | [5] -3.2% | [6] -42.7%

COc1cc2cnc(-c3ccncc3)c(O)c2cc1OC
inactive: [1] 30.9% | [2] 40.6% | [3] 37.2% | [4] 1.9% | [5] 36.2% | [6] 28.6%

Cc1ccc2ccccc2c1CC(=O)NN
inactive: [1] 6.6% | [2] -26.8% | [3] -0.6% | [4] -25.2% | [5] 6.9% | [6] -8.95%

Cn1cc(S(C)=O)c(=O)c2ccccc21 (stereo unspecified)
inactive: [1] 2.65% | [2] -1.6% | [3] -5.6% | [4] -13.9% | [5] 8.3% | [6] -2.35%

Cc1c(N)nc(C(CC(N)=O)NCC(N)C(N)=O)nc1C(=O)NC(C(=O)NC(C)C(O)C(C)C(=O)NC(C(=O)NCCc1nc(-c2nc(C(=O)NCCC[S+](C)CC(N)=O)cs2)cs1)C(C)O)C(OC1OC(CO)C(O)C(O)C1OC1OC(CO)C(O)C(OC(N)=O)C1O)c1cnc[nH]1 (stereo unspecified)
inactive: [1] 63.9% | [2] 58.9% | [4] 56.9%
active: [3] 71.7% | [5] 80% | [6] 75.7%

O=Cc1cc(Cl)cc(Cl)c1
inactive: [1] 5% | [2] -18.1% | [3] 0.85% | [4] 8.7% | [5] 8.95% | [6] 6.55%

CCC(O)(c1ccc(O)cc1)C(O)(CC)c1ccc(O)cc1 (stereo unspecified)
inactive: [1] 1.4% | [2] -12.8% | [3] -0.2% | [4] 5.55% | [5] 17.4% | [6] -14.4%

Cc1cc(=S)cc(C)[nH]1
inactive: [1] 17.1% | [2] 5.5% | [3] 11.3% | [4] 2.1% | [5] 0.45% | [6] 33.4%

COc1ccc2nc(NCN3C(=O)c4ccccc4C3=O)sc2c1
inactive: [1] 5.05% | [2] -4.05% | [3] -19.1% | [4] 26.9% | [5] 9.9% | [6] -5.5%

O=C1c2ccccc2S(=O)N1OCc1ccccc1 (stereo unspecified)
inactive: [1] -0.85% | [2] 0.75% | [3] 15.4% | [4] -16.6% | [5] 0.95% | [6] 9.6%

O=C(CSSCC(=O)Nc1ccc(Br)cc1)Nc1ccc(Br)cc1
inactive: [1] 28.8% | [2] 2.45% | [3] -11.5% | [4] 18.6% | [5] -6.4% | [6] 26.4%

CCCCCCCCCC[N+](C)(C)CC(O)CO (stereo unspecified)
inactive: [1] -51.8% | [2] 7.9% | [3] 2.2% | [4] 9.45% | [5] -2.85% | [6] -11.3%

CC(C#N)OCCO (stereo unspecified)
inactive: [1] 9.3% | [2] -2.3% | [3] 7.85% | [4] -1.85% | [5] -6.7% | [6] 5.15%

CCCCCCCCCCCCNC(=S)N/N=C/c1ccc(OC)cc1
inactive: [1] -19.1% | [2] -10.5% | [3] -16.8% | [4] 13.3% | [5] -8.4% | [6] -28.2%

CC(=O)OC1CC2C(CCC3CC(C(C)=O)CCC32C)C2CCC(/C(C)=C/C=C(c3ccccc3)c3ccccc3)C12C (stereo unspecified)
inactive: [1] 19.6% | [2] 3.1% | [3] 7.35% | [4] -9.4% | [5] -3.05% | [6] 2.6%

CC/C(C)=N/NS(=O)(=O)c1ccc(C)cc1
inactive: [1] 43.9% | [2] 13.2% | [3] 2.3% | [4] 16% | [5] 1.15% | [6] 42.5%

c1ccc(COC2COC(c3ccccc3)OC2)cc1 (stereo unspecified)
inactive: [1] 5.95% | [2] -35% | [3] 0.7% | [4] 16.9% | [5] 7.45% | [6] 3.15%

CN1C(=O)NC(C)(C)C1=O
inactive: [1] -1.5% | [2] 3.3% | [3] -1.75% | [4] -13.7% | [5] -8.45% | [6] -4.95%

CCN(CC)CCCC(C)Nc1c2ccccc2nc2cc(Cl)cc(Cl)c12 (stereo unspecified)
inactive: [1] 17.6% | [2] 4.15% | [3] 3.1% | [4] 10.9% | [5] 9.6% | [6] 26.8%

OCC1(CO)CCC=CO1
inactive: [1] 3.8% | [2] -7.8% | [3] 2.5% | [4] 10.7% | [5] 1.05% | [6] 5%

CC1OC(OC2C(O)CC(OC3C(O)CC(OC4CCC5(C)C(CCC6C5CCC5(C)C(C7=CC(=O)OC7)CCC65O)C4)OC3C)OC2C)CC(O)C1O (stereo unspecified)
inactive: [1] 7.6% | [2] 2.4% | [3] -17.5% | [4] 16.8% | [5] 6.65% | [6] 27.2%

Cc1ccnc2ccccc12
inactive: [1] 0.15% | [2] 1.55% | [3] -1.6% | [4] -3.2% | [5] -2.15% | [6] -11.4%

CC(C)(C)OC(=O)NCC(O)CNC(=O)OC(C)(C)C
inactive: [1] -1.25% | [2] -6.6% | [3] -45.8% | [4] -26% | [5] -22.9% | [6] -24.6%

Cc1ccc(N=Nc2ccc(O)c(CN(C)C)c2)cc1
inactive: [1] -14.6% | [2] -9.15% | [3] -24.4% | [4] -39.8% | [5] 18% | [6] -17.1%

O=C1Cc2c([nH]c3ccccc23)-c2ccccc2N1
inactive: [1] 25.1% | [2] 13.9% | [3] 13.8% | [4] 5.05% | [5] 35.8% | [6] 21.1%

O=C1OC(Oc2ccccc2OC2OC(=O)c3ccccc32)c2ccccc21 (stereo unspecified)
inactive: [1] -6.9% | [2] 3.7% | [3] 0.4% | [4] 5.95% | [5] -5.05% | [6] 9.85%

O=C(Nc1c(C(=O)NC2CCCCC2)[nH]c(=O)[nH]c1=O)c1ccc(Cl)cc1
inactive: [1] -18.8% | [2] -1.35% | [3] -19.4% | [4] 2.85% | [5] -0.25% | [6] 5.5%

CC[N+](CC)(CC)CCO
inactive: [1] -11.6% | [2] -23.6% | [3] -10.9% | [4] 20.7% | [5] -11.5% | [6] -18.5%

c1ccc(-c2nnc(-c3ccc4ccccc4c3)o2)cc1
inactive: [1] -0.1% | [2] -6.5% | [3] 1.1% | [4] -40% | [5] 13.4% | [6] -2%

COc1ccc(/C=C2\NC(=S)N(/C=C3\C(=O)Oc4ccccc4C3=O)C2=O)cc1OC
inactive: [1] -5.85% | [2] -17.6% | [3] 13.1% | [4] -7.85% | [5] -13.8% | [6] 6.4%

NNC(=S)N/N=C\c1ccnc2ccccc12
inactive: [1] 9.05% | [2] 2.85% | [3] 36.6% | [4] 28.7% | [5] 30.2% | [6] 23.4%

Cc1cc(Cl)cc(CN(C)Cc2c(C)[nH]c(=O)[nH]c2=O)c1O
inactive: [1] -31.4% | [2] -17.1% | [3] -17.2% | [4] 2.65% | [5] -0.5% | [6] -8.9%

CCCCC(C(=O)OCC)C(=O)OCC
inactive: [1] 5.9% | [2] 4.45% | [3] -6.35% | [4] -53% | [5] -2.75% | [6] -3.2%

Brc1ccc2noc(-c3ccccc3)c2c1
inactive: [1] 29.4% | [2] 2.25% | [3] 31.6% | [4] -1.6% | [5] 9.95% | [6] 16.9%
